# In the supplement of paper PMC8728848:
# The full list was thinned out, with the strongest signals kept by preference.
# Experiments:
# Assay in all cases: glycan array binding signal (z-score within array); higher = stronger binding
# Conditions in all cases: glycan notation: IUPAC condensed, linker removed
# [1] = target: Fuc(a1-2)Gal(b1-3)[Fuc(a1-4)]GlcNAc(b1-2)Man(a1-3)[Fuc(a1-2)Gal(b1-3)[Fuc(a1-4)]GlcNAc(b1-2)Man(a1-3)]Man(b1-4)GlcNAc(b1-4)GlcNAc
# Method in brief: (§1)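 From the Consortium for Functional Glycomics database, 3228 arrays were curated, keeping only those whose protein sequence was available. Binding is given as a within-array Z-score averaged across arrays sharing a protein sequence and across linkers. Negative Z-scores can be read as non-binding.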
# [2] = target: Fuc(a1-2)Gal(b1-4)GlcNAc(b1-2)Man(a1-3)[Fuc(a1-2)Gal(b1-4)GlcNAc(b1-2)Man(a1-6)]Man(b1-4)GlcNAc(b1-4)[Fuc(a1-6)]GlcNAc
# Method in brief: as §1
# [3] = target: Fuc(a1-2)Gal(b1-4)GlcNAc(b1-3)Gal(b1-4)GlcNAc
# Method in brief: as §1
# [4] = target: Fuc(a1-2)Gal(b1-4)GlcNAc(b1-6)GalNAc
# Method in brief: as §1
# [5] = target: Fuc(a1-2)Gal(b1-4)[Fuc(a1-3)]GlcNAc
# Method in brief: as §1
# [6] = target: Fuc(a1-2)[Gal(a1-3)]Gal
# Method in brief: as §1
# [7] = target: Fuc(a1-2)[Gal(a1-4)]Gal(b1-4)GlcNAc
# Method in brief: as §1
# [8] = target: Fuc(a1-2)[GalNAc(a1-3)]Gal(b1-3)GlcNAc(b1-2)Man(a1-3)[Fuc(a1-2)[GalNAc(a1-3)]Gal(b1-3)GlcNAc(b1-2)Man(a1-6)]Man(b1-4)GlcNAc(b1-4)GlcNAc
# Method in brief: as §1
# [9] = target: Fuc(a1-2)[GalNAc(a1-3)]Gal(b1-4)GlcNAc(b1-3)Gal(b1-4)GlcNAc
# Method in brief: as §1
# [10] = target: Fuc(a1-2)[GalNAc(a1-3)]Gal(b1-4)GlcNAc(b1-3)GalNAc
# Method in brief: as §1
# [11] = target: Fuc(a1-3)GlcNAc
# Method in brief: as §1
# [12] = target: Fuc(a1-3)[Gal(b1-4)]GlcNAc(b1-2)Man(a1-3)[Fuc(a1-3)[Gal(b1-4)]GlcNAc(b1-2)Man(a1-6)]Man(b1-4)GlcNAc(b1-4)GlcNAc
# Method in brief: as §1
# [13] = target: Fuc(a1-3)[GalNAc(b1-4)]GlcNAc
# Method in brief: as §1
# [14] = target: Fuc(b1-3)GlcNAc
# Method in brief: as §1
# [15] = target: Gal(a1-4)Gal(b1-4)GlcNAc(b1-2)Man(a1-3)[Gal(a1-4)Gal(b1-4)GlcNAc(b1-2)Man(a1-6)]Man(b1-4)GlcNAc(b1-4)GlcNAc
# Method in brief: as §1
# [16] = target: Gal(a1-6)Glc
# Method in brief: as §1
# [17] = target: Gal(b1-2)Gal
# Method in brief: as §1
# [18] = target: Gal(b1-3)GlcNAc(b1-2)Man(a1-3)[Gal(b1-3)GlcNAc(b1-2)Man(a1-6)]Man(b1-4)GlcNAc(b1-4)[Fuc(a1-6)]GlcNAc
# Method in brief: as §1
# [19] = target: Gal(b1-3)GlcNAc(b1-2)[Gal(b1-3)GlcNAc(b1-6)]Man(a1-6)[Gal(b1-3)GlcNAc(b1-2)Man(a1-3)]Man(b1-4)GlcNAc(b1-4)GlcNAc
# Method in brief: as §1
# [20] = target: Gal(b1-3)[Fuc(a1-4)]GlcNAc(b1-3)Gal(b1-4)[Fuc(a1-3)]GlcNAc
# Method in brief: as §1
# [21] = target: Gal(b1-3)[Fuc(a1-4)]GlcNAc(b1-6)GalNAc
# Method in brief: as §1
# [22] = target: Gal(b1-3)[GlcNAc(b1-6)]GalNAc
# Method in brief: as §1
# [23] = target: Gal(b1-4)Glc
# Method in brief: as §1
# [24] = target: Gal(b1-4)GlcNAc(b1-2)Man(a1-3)[Gal(b1-4)GlcNAc(b1-2)Man(a1-6)][GlcNAc(b1-4)]Man(b1-4)GlcNAc(b1-4)[Fuc(a1-6)]GlcNAc
# Method in brief: as §1
# [25] = target: Gal(b1-4)GlcNAc(b1-2)[Gal(b1-4)GlcNAc(b1-4)]Man(a1-3)[GlcNAc(b1-4)][Gal(b1-4)GlcNAc(b1-2)[Gal(b1-4)GlcNAc(b1-6)]Man(a1-6)]Man(b1-4)GlcNAc(b1-4)GlcNAc
# Method in brief: as §1
# [26] = target: Gal(b1-4)GlcNAc(b1-2)[Gal(b1-4)GlcNAc(b1-6)]Man(a1-6)[GlcNAc(b1-4)][Gal(b1-4)GlcNAc(b1-2)Man(a1-3)]Man(b1-4)GlcNAc(b1-4)GlcNAc
# Method in brief: as §1
# [27] = target: Gal(b1-4)GlcNAc(b1-3)Gal(b1-4)GlcNAc(b1-2)Man(a1-3)[Gal(b1-4)GlcNAc(b1-3)Gal(b1-4)GlcNAc(b1-2)Man(a1-6)]Man(b1-4)GlcNAc(b1-4)GlcNAc
# Method in brief: as §1
# [28] = target: Gal(b1-4)GlcNAc(b1-3)Gal(b1-4)GlcNAc(b1-2)[Gal(b1-4)GlcNAc(b1-3)Gal(b1-4)GlcNAc(b1-6)]Man(a1-6)[Gal(b1-4)GlcNAc(b1-3)Gal(b1-4)GlcNAc(b1-2)Man(a1-3)]Man(b1-4)GlcNAc(b1-4)[Fuc(a1-6)]GlcNAc
# Method in brief: as §1
# [29] = target: Gal(b1-4)GlcNAc(b1-3)Gal(b1-4)GlcNAc(b1-3)Gal(b1-4)GlcNAc
# Method in brief: as §1
# [30] = target: Gal(b1-4)GlcNAc(b1-3)Gal(b1-4)GlcNAc(b1-3)Gal(b1-4)GlcNAc(b1-2)[Gal(b1-4)GlcNAc(b1-3)Gal(b1-4)GlcNAc(b1-3)Gal(b1-4)GlcNAc(b1-6)]Man(a1-6)[Gal(b1-4)GlcNAc(b1-3)Gal(b1-4)GlcNAc(b1-3)Gal(b1-4)GlcNAc(b1-2)Man(a1-3)]Man(b1-4)GlcNAc(b1-4)[Fuc(a1-6)]GlcNAc
# Method in brief: as §1
binder,measurement,setting,value
Clone646PsrP (Streptococcus pneumoniae) (protein) MDHHHHHHHHASENLYFQGAPAINASLNIAKSETKVYTGEGVDSVYRVPIYYKLKVTNDGSKLTFTYTVTYVNPKTNDLGNISSMRPGYSIYNSGTSTQTMLTLGSDLGKPSGVKNYITDKNGRQVLSYNTSTMTTQGSGYTWGNGAQMNGFFAKKGYGLTSSWTVPITGTDTSFTFTPYAARTDRIGINYFNGGGKVVESSTTSQSLSQSKSLSVSAS,glycan array binding signal (z-score),[1],1.88
same,glycan array binding signal (z-score),[2],0.523
same,glycan array binding signal (z-score),[3],-0.74
same,glycan array binding signal (z-score),[4],2.58
same,glycan array binding signal (z-score),[5],0.085
same,glycan array binding signal (z-score),[6],-0.314
same,glycan array binding signal (z-score),[7],0.495
same,glycan array binding signal (z-score),[8],-0.761
same,glycan array binding signal (z-score),[9],-0.638
same,glycan array binding signal (z-score),[10],0.378
same,glycan array binding signal (z-score),[11],0.18
same,glycan array binding signal (z-score),[12],-0.096
same,glycan array binding signal (z-score),[13],0.979
same,glycan array binding signal (z-score),[14],1.31
same,glycan array binding signal (z-score),[15],-0.434
same,glycan array binding signal (z-score),[16],0.015
same,glycan array binding signal (z-score),[17],2.94
same,glycan array binding signal (z-score),[18],-0.421
same,glycan array binding signal (z-score),[19],9.03
same,glycan array binding signal (z-score),[20],-0.797
same,glycan array binding signal (z-score),[21],-0.757
same,glycan array binding signal (z-score),[22],0.41
same,glycan array binding signal (z-score),[23],0.581
same,glycan array binding signal (z-score),[24],-0.984
same,glycan array binding signal (z-score),[25],-0.776
same,glycan array binding signal (z-score),[26],-0.887
same,glycan array binding signal (z-score),[27],0.169
same,glycan array binding signal (z-score),[28],-0.263
same,glycan array binding signal (z-score),[29],-0.913
same,glycan array binding signal (z-score),[30],-0.442
